Experimental data taken from PubChem BioAssay.
Values without a mark were called inactive. Active and inactive are the calls of the source.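 How the source made its calls, unless noted: active means mean inhibition above 46.5%, the solvent-only control mean plus 3 SD; inactive means the rest.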

What was measured:
[1] = tested on: transactivating tegument protein VP16 (Human herpesvirus 1); assay: compounds suppressing VP16-driven luciferase signal – cell-based, luminescence, single concentration, counter-screen for SRC2 inhibitor project (AID 652007; in the data active means inhibition above about 36%); settings: cell-based VP16 transactivation luciferase reporter, at 8.9 µM, stronger effect = higher value
[2] = target: Nuclear receptor coactivator 2 (Homo sapiens) (UniProt Q15596); assay: inhibition of GAL4-SRC2 driven luciferase expression – cell-based, luminescence, HEK293, triplicate, confirmation (AID 652008); settings: HEK293 GAL4-SRC2 luciferase reporter, at 8.9 µM, stronger effect = higher value;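 further: 0% = DMSO-treated cells and 100% = Gossypol at 36 µM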
Sequence of Nuclear receptor coactivator 2 (Homo sapiens) (Q15596 whole entry, looked up, the tested form may be a part): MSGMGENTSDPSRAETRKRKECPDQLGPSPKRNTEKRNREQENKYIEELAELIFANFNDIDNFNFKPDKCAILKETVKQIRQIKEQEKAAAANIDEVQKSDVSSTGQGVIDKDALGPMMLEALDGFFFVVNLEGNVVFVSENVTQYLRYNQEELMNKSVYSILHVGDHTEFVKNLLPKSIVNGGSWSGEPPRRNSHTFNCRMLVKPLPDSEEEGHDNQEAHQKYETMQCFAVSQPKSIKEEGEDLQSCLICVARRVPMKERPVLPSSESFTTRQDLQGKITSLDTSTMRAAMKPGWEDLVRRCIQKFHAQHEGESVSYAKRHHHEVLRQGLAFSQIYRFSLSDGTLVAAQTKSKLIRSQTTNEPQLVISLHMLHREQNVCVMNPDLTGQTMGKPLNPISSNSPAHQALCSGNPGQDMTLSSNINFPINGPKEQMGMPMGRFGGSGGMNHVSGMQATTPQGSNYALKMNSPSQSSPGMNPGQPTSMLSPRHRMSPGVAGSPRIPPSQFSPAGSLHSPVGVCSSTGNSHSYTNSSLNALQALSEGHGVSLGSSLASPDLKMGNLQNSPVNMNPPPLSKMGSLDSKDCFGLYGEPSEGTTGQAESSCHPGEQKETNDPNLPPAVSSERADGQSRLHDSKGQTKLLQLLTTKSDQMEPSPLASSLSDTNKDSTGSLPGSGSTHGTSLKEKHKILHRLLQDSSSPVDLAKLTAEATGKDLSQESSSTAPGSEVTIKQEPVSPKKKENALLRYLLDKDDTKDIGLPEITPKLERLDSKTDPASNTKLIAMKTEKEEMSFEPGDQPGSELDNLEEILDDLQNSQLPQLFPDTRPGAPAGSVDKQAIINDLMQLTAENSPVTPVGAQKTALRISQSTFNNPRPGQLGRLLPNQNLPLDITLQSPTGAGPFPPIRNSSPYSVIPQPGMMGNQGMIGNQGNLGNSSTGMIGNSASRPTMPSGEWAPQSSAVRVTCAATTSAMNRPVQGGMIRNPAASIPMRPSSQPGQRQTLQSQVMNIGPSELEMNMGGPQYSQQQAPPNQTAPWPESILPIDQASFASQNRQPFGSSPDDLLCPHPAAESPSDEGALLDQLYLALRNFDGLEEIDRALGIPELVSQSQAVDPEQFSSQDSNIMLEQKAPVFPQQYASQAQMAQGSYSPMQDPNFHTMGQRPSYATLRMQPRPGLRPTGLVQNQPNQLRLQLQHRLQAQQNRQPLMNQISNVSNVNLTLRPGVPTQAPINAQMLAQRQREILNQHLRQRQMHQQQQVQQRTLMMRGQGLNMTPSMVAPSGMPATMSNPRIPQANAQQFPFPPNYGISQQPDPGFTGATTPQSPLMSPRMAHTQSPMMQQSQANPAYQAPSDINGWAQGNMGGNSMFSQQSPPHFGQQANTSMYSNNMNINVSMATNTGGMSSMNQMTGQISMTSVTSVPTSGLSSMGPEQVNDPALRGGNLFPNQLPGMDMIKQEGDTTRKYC

Compound | inhibition [1] | inhibition [2]
CCOC(=O)C1CCN(c2ncnc3c2cnn3-c2ccc(OC)cc2)CC1 | -22.3% | 39.2%
COC(=O)c1ccc2c(=O)[nH]c(COC(=O)c3[nH]c(C)c(C(C)=O)c3C)nc2c1 | -18.3% | 12.3%
CCC(=O)Nc1ccc2c(c1)C(=O)N(C)[C@@H]1CC[C@@H](CC(=O)NCc3ccc(OC)cc3)O[C@H]1CO2 | -18.1% | -9.9%
CCCN(CCC)Cc1c(C(=O)N/N=C/CCc2ccccc2)nnn1-c1nonc1N | -6.81% | -9.2%
O=[N+]([O-])c1ccc(Sc2nnnn2-c2ccccc2)nc1 | 12.5% | 40.7%
CCS(=O)(=O)Nc1ccc(C2=NN(C(=O)c3ccco3)C(c3cccs3)C2)cc1 (stereo unspecified) | -5.61% | -29.7%
O=C(NCCc1ccccc1)C(c1cccs1)N(C(=O)CCl)c1ccc(Cl)cc1 (stereo unspecified) | 22.9% | 52.8% (active)
CCOc1ccc(NC(=O)CN(C)C(=O)c2cn(-c3ccccc3)nc2-c2cccs2)cc1OCC | -4.29% | 16%
Cc1ccc2nc(C)cc(Nc3ccc4c(c3)OCCO4)c2c1 | -23.7% | 0.71%
CCOC(=O)C(C(=O)OCC)C(Nc1cccc(Br)c1)c1ccccc1 (stereo unspecified) | 8.47% | 19.3%
O=C(Nc1nccs1)c1cc([N+](=O)[O-])ccc1Cl | 12.7% | 42.9%
CCN1CCN(Cc2ccc(NC(=O)c3cccc(-c4ccc5nc(NC(=O)C6CC6)sc5n4)c3)cc2C(F)(F)F)CC1 | 24.5% | 58.1% (active)
Cc1ccc(S(=O)(=O)NNC(=O)c2sc(=S)n(C)c2C)cc1 | -4.43% | -17.1%
